TDP1 cell CPT: growth inhibition of DT40 Tdp1-/-;hTDP1 cells with camptothecin (screen for TDP1 inhibitors) | 420,000 compounds, 12% hits | Potency, µM (titrated, usually from 46.2 µM), for the others: at the top dose activity change, negative = growth inhibition, most hits filed as inhibitors | chicken DT40 Tdp1-/-;hTDP1 cells + 20 nM CPT, ATP luminescence, 48 h | AID 686979; also: nearly all actives have a fitted effect of over 55% in size
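Chicken DT40 Tdp1-/- cells complemented with human TDP1, 400 cells/well, exposed to compounds plus 20 nM camptothecin for at least 48 h at 37 C; viability read as ATP content by CellTiter-Glo luminescence.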
ALOX12 inh: ALOX12 (human) lipoxygenase inhibition. purified 12hLO, xylenol orange hydroperoxide absorbance. Potency, µM (highest dose often 108 µM), inactives show at the highest dose activity change, negative = inhibition, actives largely listed as inhibitors. 580,000 compounds, 1.1% hits. AID 1671190
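Hydroperoxide product was detected by ferrous iron/xylenol orange as the 573 to 405 nm absorbance ratio. Arachidonic acid at 40 uM (final) was turned over for 30 min at room temperature by 150 nM human 12hLO, pH 7.0 Hepes buffer, after 15 min compound preincubation.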
DT40 TDP1 no CPT: qHTS for Inhibitors of human tyrosyl-DNA phosphodiesterase 1 (TDP1): qHTS in cells in absence of CPT; DT40 Tdp1-/- hTDP1 cells, no CPT, ATP luminescence, 48 h; Potency, µM (doses to about 46.2 µM), for the others: at the highest dose activity change, negative = growth inhibition, usual class: inhibitors; 420,000 compounds, 15% hits; also: nearly all actives have a fitted effect of over 55% in size
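Cells were dispensed at 400 per well, compounds added by pin tool, plates incubated ≥48 hr at 37 °C, then CellTiter-Glo added for 30 min at room temperature before luminescence reading. Line: DT40 Tdp1-/- complemented with hTDP1; camptothecin omitted.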
ELG1 repair inh: inhibitors of ELG1-dependent DNA repair in HEK293T cells. HEK293T ELG1-luciferase reporter, luminescence, 16 h; DNA damage induced by 5-fluorouridine. Potency, µM (highest dose often 46.1 µM), without a hit: at the highest dose activity change, negative = inhibition, usual class: inhibitors. 330,000 compounds, 2.3% hits; also: nearly all actives have a fitted effect of over 55% in size
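In this reporter screen, reduction of luminescence relative to DMSO vehicle indicated activity. Compounds and 5-fluorouridine were added together to 2,000 cells per well, incubated for 16 hr at 37 °C, then developed with ONE-Glo.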
RORgamma inh: inhibitors of mouse ROR gamma transcriptional activity. Drosophila S2 Gal4-RORgamma UAS-luciferase reporter, 20 h. Potency, µM (doses to about 53.6 µM), for inactives: at the highest dose activity change, negative = inhibition, usual class: inhibitors. 310,000 compounds, 5.4% hits; also: nearly all actives have a fitted effect of over 60% in size
Target sequence (P51450 whole entry, looked up, the tested form may be a part): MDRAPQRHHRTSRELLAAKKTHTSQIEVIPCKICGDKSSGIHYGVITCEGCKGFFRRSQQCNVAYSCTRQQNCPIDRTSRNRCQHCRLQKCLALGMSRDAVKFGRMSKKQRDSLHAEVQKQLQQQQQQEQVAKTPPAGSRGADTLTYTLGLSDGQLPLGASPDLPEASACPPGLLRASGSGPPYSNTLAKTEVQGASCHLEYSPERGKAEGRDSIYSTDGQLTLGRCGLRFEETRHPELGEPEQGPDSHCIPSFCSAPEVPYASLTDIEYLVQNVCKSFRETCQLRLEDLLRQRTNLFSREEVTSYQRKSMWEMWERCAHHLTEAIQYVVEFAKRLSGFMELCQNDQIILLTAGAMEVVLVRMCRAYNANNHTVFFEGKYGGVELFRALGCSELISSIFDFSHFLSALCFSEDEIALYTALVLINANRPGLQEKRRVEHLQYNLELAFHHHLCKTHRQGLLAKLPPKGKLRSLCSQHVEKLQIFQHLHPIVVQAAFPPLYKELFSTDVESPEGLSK
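Read-out: Photinus luciferase luminescence; inhibitors lower reporter signal. Insect Schneider cells with Gal4-ROR gamma fusion under metallothionein promoter, UAS reporter; 700 uM final copper sulfate induction, 20 hr, ambient temperature.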
VP16 counter: Gal4-VP16 reporter inhibition counter-screen; 310,000 compounds, 3.5% hits; Potency, µM (series often up to 53.6 µM), inactives show at the top dose activity, negative = inhibition, usual class: inhibitors; AID 2546; Drosophila S2 Gal4-VP16 UAS-luciferase, luminescence, 20 h;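 also: Gal4-VP16 expression switched on by copper sulfate through the metallothionein promoter; nearly all actives have a fitted effect of over 50% in size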
Active calls of the source: *; i = inactive; u = inconclusive; x = no result given; [ ] = another dose, or the depositor's remark. In the library only some 15% were active in any assay of this set; here they are far more common. Calls follow the shape of the dose curve; as a rule, active = well fitted curve in the direction sought with a large enough effect; inconclusive = small, poorly fitted or top-dose-only effect, or another doubt; inactive = no such curve, though single readings can be large; an effect the other way counts as inactive or inconclusive. % is scaled to controls: 0 for no effect and ±100 for the full control effect; potency is read from the fitted curve at half-maximal effect.

SMILES | TDP1 cell CPT | ALOX12 inh | DT40 TDP1 no CPT | ELG1 repair inh | RORgamma inh | VP16 counter
COc1ccc(NC(=O)C(C)n2cccn2)cc1OC(F)F (centres undefined) | x | -29% | x | x | x | x
COc1ccccc1NC(=S)N(CCN1CCCCCC1)Cc1cccs1 | u | i | 9.2µM* | 7% | 14µM* | -15%[10 µM]
Cc1ccc(NC(=O)C(Sc2nnc(-c3ccoc3C)o2)c2ccccc2)cc1Cl (centres undefined) | x | -4% | x | x | x | x
COCCCNC(=O)c1cnc2sc(N3CCCCCC3)nn2c1=O | -9% | u | -10% | x | x | x
CC(NC(=O)c1ccc2nc(CCc3ccccc3)oc2c1)c1ccccc1 (centres undefined) | 21µM* | 9% | u | x | x | x
Cc1ccc(S(=O)(=O)/N=C2\C(=O)c3ccccc3C([O-])=C2n2cc[n+](CCC(C)C)c2)cc1 | 16µM* | x | 16µM* | -12% | 8.9µM* | u
Cc1ccccc1C(=O)N1CCC(c2n[nH]c(=O)n2-c2ccccc2)CC1 | x | 19% | x | x | x | x
CC(C)(C)c1ccc(C(=O)N2CCN(c3nc4ccccc4o3)CC2)cc1 | 9.2µM* | 8% | 6.5µM* | u | -17% | 0%
COc1ccc(-n2nc(C3CCCN(C(=O)c4ccc(C)cc4)C3)[nH]c2=O)cc1 (centres undefined) | x | 0% | x | x | x | x
COc1ccc2[nH]c3c(c2c1)CCN1C(=O)N([C@@H](C)C(=O)NCc2c(F)cccc2Cl)C(=O)[C@]31C | 18µM* | 21% | u | -24% | 19% | -3%
C=C(C)COc1ccc2c(C)c(CC(=O)N3C[C@H]4C[C@@H](C3)c3cccc(=O)n3C4)c(=O)oc2c1C | 15µM* | 16% | 18µM* | -21% | 18% | -23%
C[n+]1ccccc1/C=C/c1cc(Br)ccc1O | -3% | u | -3% | -5% | -1% | -3%
C=CCc1cccc(CNc2nc3ccccc3n2CC)c1O | u | -2% | u | u | u | -14%
COc1ccccc1Cc1c(C(C)(C)C)nc2ccc(C)cn12 | 0.65µM* | u | 9.2µM* | x | x | x
CC1(C)Cc2nc3nc(SCC(=O)NCc4ccccc4)n(-c4ccccc4)c(=O)c3cc2CO1 | x | x | x | u | 22% | -1%
COC(=O)/C(C#N)=C/c1c(N2CCN(c3ccccc3)CC2)nc2c(C)cccn2c1=O | u | 10% | u | u | -11% | 2%
Cc1noc(C)c1-c1nc(NCc2cccs2)c2ccccc2n1 | u | 28µM* | 23µM* | x | -27% | -11%
CCNC(=S)N/N=C(\C)c1ccc2ccccc2c1OC(F)F | 23µM* | 40µM* | 16µM* | u | 1.3µM* | 7.1µM*
CCCC(C)NC(=O)c1ccc(CNC(=O)NC(C)C)cc1 (centres undefined) | x | 4% | x | x | x | x
COc1ccc(N2CCN(C(CNS(=O)(=O)c3ccc(OC)c(C)c3)c3ccco3)CC2)cc1 (centres undefined) | u | -19% | 23µM* | x | x | x
CCCCN(CCCC)C(=O)CSc1nnc2n(C)c(=O)c3c4c(sc3n12)CCCC4 | u | 8% | 23µM* | 10% | u | 4.5µM*
CC1CCC(NC(=O)C(=O)Nc2cccc(Cl)c2Cl)CC1 (centres undefined) | x | -5% | x | x | x | x
Cc1ccc(S(=O)(=O)Oc2ccc3oc(=O)c(-c4ccccc4)c(C)c3c2)cc1 | x | 4% | x | x | x | x
COc1ccc(Nc2nc(-c3c(C)nc4ncccn34)cs2)cc1 | 0.0092µM* | u | 0.0073µM* | -1% | u | u
Cc1ccccc1OCC(=O)NCC(=O)N/N=C/c1cccc([N+](=O)[O-])c1 | x | -5% | x | 1% | -1% | -10%[10 µM]
SMILES | TDP1 cell CPT | ALOX12 inh | DT40 TDP1 no CPT | ELG1 repair inh | RORgamma inh | VP16 counter
CCOc1ccc(N(C(C)C(=O)N/N=C(\C)c2cccc(NC(=O)c3ccccc3)c2)S(C)(=O)=O)cc1 (centres undefined) | 18µM* | 16% | 18µM* | u | u | -20%
Cc1occc1C(=O)N/N=C/C(Br)=C/c1ccccc1 | 9.2µM* | -5% | 12µM* | u | u | -5%
CN(C)c1ccc(CN2CCC(C(=O)NC(c3ccc(F)cc3)c3ccc4ccccc4n3)CC2)cc1 (centres undefined) | u | u | 23µM* | x | x | x
CNC(=O)c1nc(-c2ccc(COc3ccc4c(c3)OCO4)cc2)no1 | x | -38% | x | x | x | x
COc1ccccc1N(C)S(=O)(=O)c1ccc(C(=O)OCn2nnc3ccccc3c2=O)cc1 | x | -8% | x | x | x | x
COC(=O)C1(C)Cc2ccccc2C(=O)O1 (centres undefined) | x | 33% | x | x | x | x
CC(C)=CC1C(C(=O)Nc2c(C)cc(C)cc2C)C1(C)C (centres undefined) | x | -4% | x | x | x | x
COc1ccc(-c2cn(-c3ccccc3)c(=S)[nH]2)cc1OC | 0% | u | 9% | u | 5.6µM* | 11µM*
COC(=O)C(c1cccc(OC)c1)(c1cn(C)c2ccccc12)C(Nc1ccccc1)c1ccccc1 (centres undefined) | x | -6% | x | x | x | x
Cc1ccc(OCC(=O)Nc2cc(-c3nc4ccccc4[nH]3)ccc2C)c(C)c1 | x | -21% | x | x | x | x
Cc1ccc(NC(=O)CN(C)C(=O)Cc2c(Cl)cccc2Cl)cc1 | u | -20% | 16µM* | 5% | 3% | 1%
O=C(NCCc1c[nH]c2ccccc12)C(=O)NCC(c1ccco1)N1CCN(c2ccccc2F)CC1 (centres undefined) | u | x | 23µM* | u | u | 3%
CS(=O)(=O)N(C1CC1)C1CCOC2(CCN(C(=O)c3ccccc3F)CC2)C1 (centres undefined) | x | 22% | x | x | x | x
O=C1CC/C=C\C[C@@H](CC(=O)N(CCO)Cc2ccccc2)C(=O)N[C@H](Cc2ccccc2)CO1 | -26% | -3% | u | u | x | x
Cn1cnc([N+](=O)[O-])c1Oc1cccc2ccccc12 | u | -5% | 29µM* | -13% | u | u
COc1cc2c(cc1OC)CN(CCC(C)c1ccc(Cl)cc1)CC2 (centres undefined) | 15µM* | u | 16µM* | x | x | x
Cc1c(Cl)cccc1NC(=O)Cn1c(=O)nc(-c2ccccc2)c2ccccc21 | u | -20% | 16µM* | x | x | x
